Laboratory results as given in PubChem BioAssay (NCI).
The panel holds about 83,000 compounds, 20% with a hit somewhere; the sample as a whole holds those more often.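 Results are percent growth after 48 hours of single-concentration exposure. 100 means growth as in untreated cells, lower positive values show inhibition; negative values down to -100 show cell death.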 A number with no mark means an inactive call. The source made the active and inactive calls. How the source made its calls: active means growth percent below 10; inactive means the rest.

What follows are compounds tested on HL-60(TB) leukemia (assay: NCI-60 one-dose screen, 48 h (100 = growth as untreated, 0 = no growth, -100 = all killed)). Conditions: 10 µM unless noted.

SMILES	growth
C=CC(=O)N1CCC[C@@H](n2nc(-c3ccc(Oc4ccccc4)cc3)c3c(N)ncnc32)C1	82.5%
N#CC1(O)CCCCC1	104%
CCCCOc1nc2c(C)cccc2cc1-c1cc(-c2ccc(Cl)cc2)nc(-c2ccc(Cl)cc2)c1	98.8%
COc1ccc2c(c1)Nc1ccccc1S2	102%
COc1ccc(Cn2nc(-c3cc(OC)c(OC)c(OC)c3)c3c2CCc2cnoc2-3)cc1OC	16.3%
O=C(/C=C\c1cc(Br)ccc1O)/C=C/c1cc(Br)ccc1O	-3.03% (active)
CCCCCN1C=C/C(=C\C(=O)N(C)c2cccc3ccccc23)c2ccccc21	97.1%
C/C(=C(/c1ccc(Cl)cc1)c1ccc(OCCN2CCCCC2)cc1)c1ccccc1	61.8%
COc1ccc(/C=C(\C(=O)NCc2cccnc2)S(=O)(=O)c2ccccc2)cc1OC	33%
C=C(C)[C@@H]1CC[C@]2(CO)CC[C@]3(C)[C@H](CC[C@@H]4[C@@]5(C)CCC(NCCc6ccc(O)cc6)C(C)(C)[C@@H]5CC[C@]43C)[C@@H]12 (stereo not given in full)	-50.4% (active)
Clc1ccc(COc2ccc(Nc3ncnc4onc(-c5ccccc5)c34)cc2)cc1	98.8%
C[C@H]1Oc2cc(cnc2N)-c2c(nn(C)c2C#N)CN(C)C(=O)c2ccc(F)cc21	77%
COc1cc(F)c(/C=C/c2cc(/C=C/c3cc(OC)c(OC)cc3F)on2)cc1OC	85.2%
CCN=C1C=CC(=C(c2ccc(N(CC)CC)cc2)c2ccc(N(CC)CC)cc2)c2ccccc21	-31.1% (active)
CO[C@H]1C[C@@H]2CC[C@@H](C)[C@@](O)(O2)C(=O)C(=O)N2CCCC[C@H]2C(=O)O[C@H]([C@H](C)C[C@@H]2CC[C@@H](OC(=O)C(C)(CO)CO)[C@H](OC)C2)CC(=O)[C@H](C)/C=C(\C)[C@@H](O)[C@@H](OC)C(=O)[C@H](C)C[C@H](C)\C=C/C=C/C=C/1C	-11.9% (active)
O=C1C=C(O)C(=O)C(CC2=C(O)C(=O)C=C(O)C2=O)=C1O	102%
CC1=CC(=O)c2cccc(NC3=NCCO3)c21	100%
O=C(/C=C/c1ccccc1)n1c(-c2ccc(Cl)cc2)nc2ccccc21	-3.97% (active)
Cc1cc(Nc2ccc(F)cc2)nc(N2CCN(c3ccnc4cc(Cl)ccc34)CC2)n1	7.98% (active)
CCC(=O)Nc1cc2c(cc1Cl)-c1ccccc1C2	39.4%

SMILES	growth
CN1CCN(C(=O)OCc2nc3c(N4CCOCC4)nc(-c4ccccc4)nc3n2C)CC1	-32.5% (active)
COc1ccc(-c2nnc(COc3ccc(NS(=O)(=O)c4ccc(OC)cc4)cc3F)o2)cc1	76.6%
CCCCCCCCCCCCC1C/C=C\CCCC(=O)O1 (stereo not given)	88.4%
CC1(C)CC(=O)C2=C(C1)N(c1ccc(OC(F)(F)F)cc1)C(N)=C(C#N)C2c1ccc(Br)cc1F (stereo not given)	78.5%
CCc1nn2c(-c3cc(OC)c(OC)c(OC)c3)c(-c3cc(OC)c(OC)c(OC)c3)nc2s1	59.3%
COc1ccc(/C=C/C(=O)/C=C/c2cc3ccccc3[nH]c2=O)cc1	62.9%
Nc1cccc(-c2nc3sccn3c2-c2ccnc(NCCCNS(=O)(=O)c3ccc(C(F)(F)F)cc3)n2)c1	-18.5% (active)
O=C(C(=O)c1cccnc1)c1cccnc1	104%
Cc1cccc[n+]1C1c2ccccc2-c2ccccc21	92%
CC(=O)O[C@H]1CC[C@@]2(C)C(=CC[C@@H]3[C@@H]2CC[C@]2(C)C(=O)N(O)C(=O)C[C@@H]32)C1	105%
COc1cc(/C=C/C(=O)c2cccc(-n3cc(-c4ccccc4)[nH]c3=O)c2)ccc1O	3.49% (active)
CS(=O)(CCCCN=C=S)=NC(=O)c1c(F)c(F)c(F)c(F)c1F (stereo not given)	72.5%
Cc1c(Cl)cccc1NC(=O)CN1CCOCC1	81.7%
CC[C@@H]1NC(=O)[C@H]([C@H](O)[C@H](C)C/C=C/c2ccc(CN3C(=O)CCCC3=O)cc2)N(C)C(=O)[C@H](C(C)C)N(C)C(=O)[C@H](CC(C)C)N(C)C(=O)[C@H](CC(C)C)N(C)C(=O)[C@@H](C)NC(=O)[C@H](C)NC(=O)[C@H](CC(C)C)N(C)C(=O)[C@H](C(C)C)NC(=O)[C@H](CC(C)C)N(C)C(=O)CN(C)C1=O	61.3%
O=c1ccn(C2CC(O)C(COC(c3ccccc3)(c3ccccc3)c3ccccc3)O2)c(=O)[nH]1 (stereo not given)	10.1% [100 µM]
Nc1c(Br)cc(O)c2c1C(=O)c1ccccc1C2=O	41.9%
COc1ccc(S(=O)(=O)NCCCNc2nccc(-n3ccc4cccnc43)n2)cc1	104%
NC(=N\N=C\c1ccccc1O)/C(N)=N/N=C/c1ccccc1O	69.5%
Cc1cnc(C(=O)Nc2nc3ccc(S(=O)(=O)Nc4ccc(C5(C(F)(F)F)CC5)cc4)cc3[nH]2)cn1	-25.1% (active)
O=C(/C(=C/c1ccccc1)CBr)c1ccccc1	9.09% (active)
